Data on 48 compounds can be found in PubChem BioAssay (NCATS).

SMILES strings stand for the structures. Where “and” joins values, the source holds several entries; their conditions need not be identical. Identical values can stand only once. Records with an inconclusive call do not appear. Calls of active or inactive are those of the source. Unless noted, the call rests on the fitted dose curve; in most records, active means well fitted curve in the direction sought with a large enough effect; inconclusive means small, poorly fitted or top-dose-only effect, or another doubt; inactive means no such curve, though single readings can be large; an effect the other way counts as inactive or inconclusive.

Assay [1] is described as follows: qHTS Assay for Identifying Gametocytocidal Compounds (AID 743244). Further: potency means the concentration at half of the fitted maximal effect.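 On max response: on the % scale 0 is the no-effect control and ±100 the full control effect; actives lower the fluorescent signal which means gametocytes are killed.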 Particulars: P. falciparum 3D7 stage III-V gametocytes, alamarBlue, 72 h; max response: stronger effect = lower value. In short, it runs like this:
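Late gametocytes (III–V), P. falciparum 3D7; 72 h drug, then 24 h alamarBlue; resazurin reduction read by fluorescence.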
(In general: In qHTS, concentration-response curves come from the screen itself.)

The nature of assay [2]: qHTS assay for cell viability of HEK293 cells (AID 743288). Further: on the % scale 0 is the no-effect control and ±100 the full control effect; nearly all actives have a fitted effect of over 50% in size. Particulars: ATP luminescence (CellTiter-Glo), 18 h, stronger effect = lower value. In short, it runs like this: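 Luminescent ATP quantitation served as the viability read-out. Cells (parental HEK293, 2,000/well) received compounds after at least 5 h at 37 C and were exposed for 18 h before a 30 min room-temperature reagent step.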

Assay [3] can be described thus: qHTS assay for cell viability of the p53RE-bla HCT-116 cell line (AID 743292). Further: on the % scale 0 is the no-effect control and ±100 the full control effect; nearly all actives have a fitted effect of over 55% in size. In short, it runs like this:
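CellSensor p53RE-bla HCT-116 cells (4,000/well) pre-incubated 5 h at 37 C, then exposed to compounds in DMSO for 16 h at 37 C. Viability read as ATP content by CellTiter-Glo luminescence after 30 min at room temperature.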

The nature of assay [4]: qHTS profiling for inhibitors of Plasmodium falciparum (3D7) proliferation (AID 743322; call rule not given here;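 further: infected erythrocytes exposed to compound for 72 h before lysis; 100% = DMSO vehicle wells and 0% = 0.29 µM artemisinin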). Particulars: P. falciparum 3D7 proliferation; at 28.7 µM (top of the series) unless noted. In short, it runs like this:
(§1)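 Erythrocytes infected with P. falciparum (0.3% parasitemia, 2.5% hematocrit) incubated with compounds 72 h at 37 C, 5% CO2. Lysis with saponin/Triton buffer containing SYBR Green I, overnight at room temperature in the dark; DNA fluorescence (485/535 nm) normalised to 0.29 uM artemisinin and DMSO.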

The nature of assay [5]: qHTS profiling for inhibitors of Plasmodium falciparum (DD2) proliferation (AID 743323; call rule not given here). The following applies: lower = more inhibition; at 28.7 µM (top of the series) unless noted. In short, it runs like this:
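SYBR Green fluorescence (ex 485, em 535 nm) of lysed cultures gives parasite DNA content; wells normalized to artemisinin (0.29 uM) and DMSO controls. Infected red cells: 0.3% parasitemia, 2.5% hematocrit, 72 h, 37 C.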

A short description of assay [6]: qHTS profiling for inhibitors of Plasmodium falciparum (HB3) proliferation (AID 743324).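 Further: 100% = DMSO vehicle wells and 0% = artemisinin-treated control wells.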 Particulars: Plasmodium falciparum HB3 blood-stage proliferation; at 28.7 µM (top of the series) unless noted. In short, it runs like this:
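P. falciparum HB3 grown in erythrocytes (0.3% parasitemia, 2.5% hematocrit final) with compound for 72 h at 37 C, 5% CO2. Parasite DNA detected by SYBR Green after saponin/triton lysis overnight; normalized to 0.29 uM artemisinin and DMSO.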

Assay [7] is described as follows: qHTS profiling of the MIPE4 collection as inhibitors of Plasmodium falciparum (3D7) proliferation (AID 743344; call rule not given here;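 further: scaled between DMSO vehicle wells and 0.29 µM artemisinin as full inhibition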). Particulars: P. falciparum 3D7 in erythrocytes, SYBR Green DNA fluorescence, 72 h; at 28.5 µM (top of the series) unless noted. The gist of the method:
as §1

A short description of assay [8]: qHTS profiling of the MIPE4 collection as inhibitors of Plasmodium falciparum (DD2) proliferation (AID 743345; call rule not given here). The following applies: P. falciparum Dd2 in erythrocytes, SYBR Green DNA, 72 h; at 28.5 µM (top of the series) unless noted. The text has this:
Plasmodium falciparum is a virulent malarial parasite that kills 1-2 million people worldwide each year. Transmitted by mosquitoes, the sporozoite form of the parasite enters the blood stream to infect hepatocytes, where they become merozoites that infect red blood cells (erythrocytes). Within erythrocytes, merozoites begin a […] cycle of growth and division, after which the parasite is released to infect new red blood cells. Gametocytes, which form within erythrocytes as well, circulate in the bloodstream and are ingested by the mosquito, thereby completing the life cycle. To profile malarial isolates for differential chemical responses and to identify inhibitors of malarial growth, an assay that measures P. falciparum growth and replication within erythrocytes was employed. This assay uses a DNA binding fluorescent dye (SYBR Green) to detect parasite DNA following cell lysis. Because mature erythrocytes lack DNA, only Plasmodium-derived DNA is detected.
The SYBR Green viability assay was adapted from a method described previously (Plouffe et al., 2008). For screening 3 ul culture medium was dispensed into 1536 well black clear bottom plates (Aurora Biotechnologies) using a Multidrop Combi (Thermo Fisher Scientific Inc.), 23 nL compounds in DMSO were added by a pin tool (Kalypsys), and 5 ul of erythrocytes infected with P. falciparum (0.3% parasitemia, 2.5% hematocrit final concentration) were added. The plates were incubated at 37 C in a humidified incubator in 5% CO2 for 72 h, and 2 ul lysis buffer (20 mM Tris HCl, 10 mM EDTA, 0.16% saponin, 1.6% triton X, 10X SYBR Green I supplied as 10,000X […] by Invitrogen) was added to each well. The plates were mixed for 25 sec with gentle shaking and incubated overnight at room temperature in the dark. The following morning, fluorescence intensity at 485(14) nm excitation and 535(25) nm emission wavelengths was measured on an EnVision (Perkin Elmer) plate reader. Plate reads were normalized relative to the control inhibitor (0.29 uM artemisinin) and vehicle (DMSO) wells present on each plate and then corrected by an algorithm using vehicle-only control plates at the beginning and end of the compound plate stack.

Assay [9] in a line: qHTS profiling of the MIPE4 collection as inhibitors of Plasmodium falciparum (DD2) proliferation (Rep 2) (AID 743346; call rule not given here). Particulars: P. falciparum Dd2 in erythrocytes, SYBR Green DNA, 72 h; at 28.5 µM (top of the series) unless noted. The gist of the method: as §1
A short description of assay [10]: qHTS profiling of the MIPE4 collection as inhibitors of Plasmodium falciparum (HB3) proliferation (AID 743347; call rule not given here;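 further: plate controls were DMSO vehicle wells for no effect and artemisinin wells for full effect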). The following applies: P. falciparum HB3 in erythrocytes, SYBR Green DNA, 72 h; at 28.5 µM (top of the series) unless noted. In short, it runs like this: as §1

`CCCCCCCCCCCCCCCC[N+](C)(C)CC`: the Potency in [1] is 14.1 µM (active).

With `Oc1ccc(Cl)c2cccnc12`, in assay [1], the Potency is 7.94 µM (active).

Take `CNC(=O)CN(CCN(CCN(CC(=O)[O-])CC(=O)NC)CC(=O)[O-])CC(=O)[O-].O.[Gd+3]`: in assay [1], the max response is 14.6% (inactive) and -8.14% (inactive).

For `O=c1[nH]c(=O)n([C@H]2C[C@H](O)[C@@H](CO)O2)cc1C(F)(F)F`, the max response in [1] was 15% (inactive).

`CCCCS(=O)(=O)N[C@@H](Cc1ccc(OCCCCC2CCNCC2)cc1)C(=O)O`: the max response in assay [1] is 3.65% (inactive).

As for `CC(C)(CO)[C@@H](O)C(=O)NCCCO`, the max response in assay [1] was 14.7% (inactive).

Turning to `Nc1ccc(C(=O)Nc2ccccc2N)cc1`, the max response in [1] is 0.176% (inactive).

Take `CNCC[C@@H](Oc1ccccc1C)c1ccccc1`: in [1], the max response was -11.3% (inactive).

Consider `O=C(OCCOCCO)c1ccccc1Nc1cccc(C(F)(F)F)c1`, for which the max response in assay [1] was 12.2% (inactive).

`Cc1ccnc(NS(=O)(=O)c2ccc(N)cc2)n1`: in [1], the max response is 9.97% (inactive).

As for `CC1=C(C(=O)O)N2C(=O)[C@@H](NC(=O)[C@H](N)c3ccc(O)cc3)[C@H]2SC1`, in assay [1], the max response is 17.2% (inactive).

As to `N[C@H](CO)C(=O)O`, the max response in assay [1] was 0.963% (inactive) and 16.2% (inactive).

As for `Nc1cc(Cl)c(NC2=NCCN2)c(Cl)c1`, in [1], the max response was -0.108% (inactive) and 36.5% (inactive).

As for `CC(C)COC(=O)c1ccc(N)cc1`, the max response in assay [1] was 10.2% (inactive).

Turning to `O=C(Nc1ccc(Cl)c(Cl)c1)C1CC1`, in assay [1], the max response was 14% (inactive).

As to `CCN(CC)CCNC(=O)COc1ccc(Cl)cc1`, the max response in assay [1] is -6.47% (inactive).

Take `NC[C@H]1O[C@H](O[C@H]2[C@H](O[C@@H]3O[C@H](CO)[C@@H](O)[C@H]3O)C(O)[C@H](N)C[C@@H]2N)[C@H](N)[C@@H](O)[C@@H]1O` (stereo partly drawn): the max response in assay [1] is 0.613% (inactive).

Turning to `C[C@@H]1C[C@H]2[C@@H]3C[C@H](F)C4=CC(=O)C(Cl)=C[C@]4(C)[C@@]3(F)[C@@H](O)C[C@]2(C)[C@@]1(O)C(=O)CO`, the max response in assay [1] was 5.34% (inactive).

`NC(CO)(CO)CO`: in assay [1], the max response is 0.227% (inactive).

With `COc1cc(C(=S)N2CCOCC2)cc(OC)c1OC`, the max response in [1] is 7.8% (inactive).

For `COc1ccc(CCN2CCC(Nc3nc4ccccc4n3Cc3ccc(F)cc3)CC2)cc1`, in assay [1], the Potency was 3.16 µM (active).

As to `O=C(OCC(O)CO)c1ccccc1Nc1ccnc2cc(Cl)ccc12` (stereo not drawn), the max response in assay [1] was 7.94% (inactive).

Take `Cc1nc2n(c(=O)c1CCN1CCC(c3noc4cc(F)ccc34)CC1)CCC[C@H]2O`: the max response in assay [1] is -12.7% (inactive).

For the compound `Oc1cc(O)c2c(c1)O[C@H](c1ccc(O)c(O)c1)[C@H](O)C2`, the max response in assay [1] is 2.48% (inactive).

Regarding `C[n+]1c2cc(N)ccc2cc2ccc(N)cc21` (tested in a mixture with another compound), the Potency in assay [1] is 7.94 µM (active).

With `C[C@H](CCC(=O)O)[C@H]1CC[C@H]2[C@@H]3C(=O)C[C@@H]4CC(=O)CC[C@]4(C)[C@H]3CC(=O)[C@]12C`, the max response in [1] was 6.84% (inactive).

With `O=C1OC2(c3ccc(O)cc3Oc3cc(O)ccc32)c2ccccc21`, in assay [1], the max response is -13.2% (inactive) and 24.2% (inactive).

In the case of `CCN1CCCC1=O`, the max response in assay [1] was 5.59% (inactive).

`C[C@]12C=CC(=O)C=C1[C@@H](F)C[C@@H]1[C@@H]2[C@@H](O)C[C@@]2(C)[C@H]1CC[C@]2(O)C(=O)CO`: the max response in assay [1] is -0.315% (inactive) and -15.3% (inactive).

As for `CC[N+](CC)(CCNC(=O)C(=O)NCC[N+](CC)(CC)Cc1ccccc1Cl)Cc1ccccc1Cl`, the max response in assay [1] is 15.6% (inactive).

Regarding `CCC(NC(C)C)C(O)c1ccc(O)c(O)c1` (stereo not drawn), the max response in assay [1] is -4.31% (inactive).

In the case of `O=C(O)CNC(=O)c1ccccc1`, the max response in [1] was 1.04% (inactive).

Regarding `O=C1c2ccccc2C(=O)C1c1ccccc1`, the max response in assay [1] was 1.91% (inactive).

With `CN1[C@@H]2CC[C@H]1CC(OC(=O)c1c[nH]c3ccccc13)C2` (stereo partly drawn), the max response in assay [1] is 7.82% (inactive).

For `C#C[C@]1(OC(C)=O)CC[C@H]2[C@@H]3CCC4=C[C@@H](OC(C)=O)CC[C@@H]4[C@H]3CC[C@@]21C`, the max response in assay [1] was -2.21% (inactive) and -10.1% (inactive).

With `COc1ccc(C2C(=O)c3ccccc3C2=O)cc1`, in [1], the max response is 5.04% (inactive).

Consider `NCCc1ccn[nH]1`, for which the max response in assay [1] was 5.14% (inactive).

Regarding `CC/C(=C(/CC)c1ccc(O)cc1)c1ccc(O)cc1`, the max response is 26.7% (inactive) in assay [1]; -28.4% (inactive) and -12.5% (inactive) in assay [2]. Besides, the compound was classed as inactive in [3].

`CCN(CC)C(=O)/C(C#N)=C/c1cc(O)c(O)c([N+](=O)[O-])c1`: the max response in assay [1] is -6.8% (inactive).

As for `Oc1ccc(O)cc1`, the max response in [2] is -28.2% (inactive).

Take `COc1cc2c(cc1O)CC[C@@H]1[C@@H]2CC[C@]2(C)[C@@H](O)CC[C@@H]12`: the max response in [1] was -20.1% (inactive) and 26.1% (inactive). The remaining parasite growth % (stronger effect = lower value) in assay [4] is 90.1% and 79.2%. In addition, the activity, percent of control in [5] is 93.6% and 83.5%. For the same compound, the remaining proliferation (% of control), lower = more inhibition in assay [6] is 93.9% and 38.4%. The same compound registered a parasite growth, % of DMSO control in [7] of 83.5%. The parasite growth remaining, % of DMSO control (lower = more inhibition) in assay [8] was found to be 96.4%. The parasite growth, % of control (lower = inhibition) in assay [9] stood at 130%. In assay [10], this compound showed a growth, % of control of 83.5%.

As to `C[C@H]1C[C@H]2[C@@H]3CCC4=CC(=O)C=C[C@]4(C)[C@@]3(Cl)[C@@H](O)C[C@]2(C)[C@@]1(O)C(=O)CO`, the max response was 3.92% (inactive) in assay [1] and -18.8% (inactive) in assay [2]. Also, the outcome in assay [3] was inactive.

`CC(C)(Oc1ccc(Cl)cc1)C(=O)O`: the max response in [2] is -4.41% (inactive). For the same compound, the compound was classed as inactive in [3].

For the compound `CCCCCCc1ccc(O)cc1O`, the max response in [1] was 3.3% (inactive); in [2], -5.8% (inactive) and 9.71% (inactive). Further, the call in assay [3] was inactive.

With `O=C1OC(c2ccc(O)cc2)(c2ccc(O)cc2)c2ccccc21`, the max response in [1] was 7.07% (inactive); in [2] it was -1.91% (inactive) and -6.06% (inactive). The compound was classed as inactive in assay [3].

On to `COc1cccc2c1C(=O)c1c(O)c3c(c(O)c1C2=O)C[C@@](O)(C(C)=O)C[C@@H]3O[C@H]1C[C@H](N)[C@H](O)[C@H](C)O1`, for which, in assay [1], the Potency was 6.31 µM (active). In addition, the compound was classed as inactive in [3].

For the compound `Oc1c(Cl)cc(Cl)cc1Sc1cc(Cl)cc(Cl)c1O`, the max response in assay [1] was 20.1% (inactive). In addition, the call in [3] was inactive.

As for `Nc1ccc(C(=O)O)cc1`, the results for the max response in [1] and in assay [2] were -1.31% (inactive) and 7.36% (inactive), respectively. Besides, the compound was classed as inactive in [3].
